A short description of experiment [1]: Primary qHTS for inhibitors of nuclear receptor binding SET domain protein 2 (NSD2) in an isogenic RCH-ACV NSD2 p.E1099K mutant (9B) (AID 1645876). To be noted: RCH-ACV NSD2 E1099K (9B) viability, CellTiter-Glo, 72 h; series mostly up to 44.9 µM. (In general: In qHTS, concentration-response curves come from the screen itself.)
A short description of experiment [2]: Primary qHTS for inhibitors of nuclear receptor binding SET domain protein 2 (NSD2) in an RCH-ACV wild type WT cells (2C) (AID 1645877). To be noted: RCH-ACV (leukaemia line) NSD2 WT (2C) viability, CellTiter-Glo, 72 h; series mostly up to 44.9 µM.

“And” between values parts separate entries of the source, which are not always exact repeats. Equal entries are not always repeated. Records with an inconclusive call do not appear. The source made the active and inactive calls. Calls come from the whole dose curve; as a rule, active = well fitted curve in the direction sought with a large enough effect; inconclusive = small, poorly fitted or top-dose-only effect, or another doubt; inactive = no such curve, though single readings can be large; an effect the other way counts as inactive or inconclusive. Where a SMILES comes first, the peptide text is derived from it. The star is where a group is joined. Cbz = O=C(OCc1ccccc1)*; CH2Cl = ClC*
Note: nearly all actives have a fitted effect of over 70% in size.
Potency is the fitted concentration of half-maximal effect.

Consider `CCc1c[nH]c2ncnc(N3CC[C@](N)(CNC(=O)c4ccc(F)cc4F)C3)c12`, for which the Potency in experiment [1] is 1.63 µM (active); in experiment [2] it was 3.65 µM (active).

`Nc1nc2c(nc(Br)n2[C@@H]2O[C@@H]3COP(=O)(O)O[C@H]3[C@H]2O)c(=O)[nH]1`: the Potency result in experiment [1] and in experiment [2] was “inactive” each time.

Consider `CNc1nc(Nc2ccc(C(=O)N3CCOCC3)cc2OC)nc2[nH]cc(Cl)c12`, for which the Potency was 4.09 µM (active) in experiment [1] and 2.9 µM (active) in experiment [2].

For the molecule `C=C1C(=O)O[C@@H]2C[C@@]3(C)C[C@@H](O)C[C@H](C)C3=C[C@H]12`, the Potency in experiment [1] is 7.28 µM (active); in experiment [2] it was 5.15 µM (active).

For `CC(C)(CNC(=O)c1cccc(-c2noc(C(F)(F)F)n2)c1)c1coc(-c2ccccc2)n1`, the Potency was 20.9 µM (active) in experiment [1] and 23.5 µM (active) in experiment [2].

For `C=C1C(=O)OC2/C=C(\C)CC/C=C(\C=O)C(OC)C(OC(=O)C(C)CC)C12` (stereo unspecified), the figures for the Potency in experiment [1] and in experiment [2] were 7.13 µM (active) and 2.84 µM (active), respectively.

Regarding `COC1CC(O[C@H]2CC[C@]3(C)C4CC[C@@]5(C)C(=O)[C@]4(CC[C@@H]3C2)CC[C@@H]5C2=CC(=O)OC2)OC(C)C1OC1OC(COC2OC(CO)C(O)C(O)C2O)C(O)C(O)C1O` (stereo partly specified), the results for the Potency in experiment [1] and in experiment [2] were 1.54 µM (active) and 2.75 µM (active), respectively.

Take `CC(=O)O[C@H]1CC2C(COC(=O)CC(C)C)=CO[C@@H](OC(=O)CC(C)C)C2[C@]12CO2` (stereo partly specified): the Potency was 7.96 µM (active) in experiment [1] and 3.55 µM (active) in experiment [2].

`C=C1CO[C@@]2(O[C@H]3CC4C5CC=C6C[C@@H](O)C[C@@H](O[C@@H]7OC[C@H](O)[C@H](O[C@@H]8OC[C@@H](O)[C@H](O)[C@H]8O)[C@H]7O[C@@H]7O[C@@H](C)[C@H](OC(C)=O)[C@@H](OC(C)=O)[C@H]7OC(C)=O)[C@]6(C)C5CC[C@]4(C)[C@@H]3[C@@H]2C)[C@@H](O)[C@H]1OC1OC(C)C(O)C(O)C1O` (stereo partly specified): the Potency in experiment [1] and in experiment [2] was 2.18 µM (active) each time.

On to `COC(=O)CC[C@@H](C)C1CCC2C3CCC4C[C@H](OC(C)=O)CCC4(C)C3C[C@H](O)C21C` (stereo partly specified), for which the Potency entry in experiment [1] and in experiment [2] was “inactive” in each case.

`CC(C)C[C@H](NC(=O)CNC(=O)OCc1ccccc1)C(=O)N[C@@H](Cc1ccccc1)C(=O)CCl` (Cbz-Gly-Leu-Phe-CH2Cl): the Potency is 7.28 µM (active) in experiment [1] and 3.65 µM (active) in experiment [2].

For `Cn1sc(=O)n(Cc2ccccc2)c1=O`, the Potency was 7.28 µM (active) and 18.4 µM (active) in experiment [1]; 2.58 µM (active) and 11.6 µM (active) in experiment [2].

With `CCC(CC)Nc1nc(C)c(-c2ccc(OC(F)(F)F)cc2OC)nc1OC`, the Potency entry in experiment [1] and in experiment [2] was “inactive” each time.
